Consider 37 compounds from PubChem BioAssay (NCI).

This is part of a sample that, as a whole, favours compounds with a hit. Of some 79,000 tested, about 15% had one in any assay. A number with no mark means an inactive call. The source made the active and inactive calls. No stated cut-off is given here; in the data, active means growth inhibition above about 70%; inactive means the rest.

The nature of test [1]: NCI Yeast Anticancer Drug Screen. Data for the rad50 strain (AID 155).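 Further: 0% = growth of vehicle-only cultures of the same strain.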 Particulars: S. cerevisiae rad50 strain growth inhibition; at 50.0 µM; hits give high values. Summed up:
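Vehicle-treated cultures provide the reference for the growth inhibition reported for compound-exposed, repair-deficient yeast.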

The nature of test [2]: NCI Yeast Anticancer Drug Screen. Data for the mec2-1 strain (AID 157). Particulars: S. cerevisiae mec2-1 strain, at 50.0 µM, hits give high values. Summed up:
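Using mec2-1 yeast: add compound, measure growth, express inhibition versus vehicle-treated cultures.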

The nature of test [3]: NCI Yeast Anticancer Drug Screen. Data for the sgs1 mgt1 strain (AID 161).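 Further: 0% = growth of cultures given vehicle only.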 The following applies: S. cerevisiae sgs1 mgt1 strain, at 50.0 µM, hits give high values. Summed up: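 Yeast cells carrying a defined DNA-repair defect were exposed to test compounds. Growth inhibition was measured relative to vehicle-treated controls.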
The nature of test [4]: NCI Yeast Anticancer Drug Screen. Data for the cln2 rad14 strain (AID 165).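 Further: 0% = growth equal to vehicle treated cultures.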 Particulars: S. cerevisiae cln2 rad14 strain, at 50.0 µM, hits give high values. Summed up:
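Yeast strain cln2 rad14, bearing defects in cell cycle control and DNA repair, serves as the test system; values reflect growth inhibition compared with vehicle.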

Test [5] is described as follows: NCI Yeast Anticancer Drug Screen. Data for the bub3 strain (AID 167). The following applies: S. cerevisiae bub3 mutant strain, at 50.0 µM, hits give high values. An outline of the steps: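 Mutant yeast screening strain plus compound; vehicle-treated cultures serve as the 0% inhibition reference.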
Test [6] is described as follows: NCI Yeast Anticancer Drug Screen. Data for the mlh1 rad18 strain (AID 175). The following applies: S. cerevisiae mlh1 rad18 strain growth inhibition; at 50.0 µM; hits give high values. Summed up: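 Steps: expose repair-defective yeast to compound; measure growth; express inhibition against vehicle-treated controls.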

`CN(C)CCN(C)C.[C-]#[O+].[C-]#[O+].[C-]#[O+].[C-]#[O+].[W+2]`: the growth inhibition in test [1] is -13%; in test [2], -4.65%; in test [3], -7.5%; in test [4], -51.1%; in test [5] it was 2.1%; in test [6] it was 0.05%.
Take `COc1cccc(N2C(=O)C3C(C2=O)C2(Cl)C(Cl)=C(Cl)C3(Cl)C2(Cl)Cl)c1` (configuration not stated): the growth inhibition is 58.4% in test [1]; 45.2% in test [2]; 53.5% in test [3]; 10.1% in test [4]; 19.4% in test [5]; 49.8% in test [6].
On to `CCCN(CCC)c1c([N+](=O)[O-])cc(C(=O)N(CC)CC)cc1[N+](=O)[O-]`, for which the growth inhibition in test [1] was 40.6%; in test [2], 29.8%; in test [3] it was 37.4%; in test [4], 13.8%; in test [5], 34.1%; in test [6] it was 11.3%.
Regarding `CC(C)CCCC(C)CO[P+](=O)OCC(C)CCCC(C)C` (configuration not stated), the growth inhibition in test [1] was 31.9%; in test [2], 7.4%; in test [3], 18.5%; in test [4], 20.4%; in test [5], 5.8%; in test [6], 1.25%.
Consider `CN(N=O)C1=NC2(CCCCC2)P(=O)(NNc2ncccn2)O1` (configuration not stated), for which the growth inhibition is 0.9% in test [1]; -17.9% in test [2]; -15.2% in test [3]; 9.85% in test [4]; 11.2% in test [5]; 13.1% in test [6].
As for `O=C(CN1CC1)NCCCCCCCNC(=O)CN1CC1`, the growth inhibition in test [1] was -13.4%; in test [2] it was 3.5%; in test [3], 1.6%; in test [4] it was 8.15%; in test [5], -4.15%; in test [6], 25.4%.
As for `COc1cc(OC)cc(C(=O)Cc2c(C(=O)c3ccccc3)c3ccccc3n2C(=O)c2ccccc2)c1`, the growth inhibition in test [1] was -5.5%; in test [2] it was -6%; in test [3] it was 0.1%; in test [4] it was -50.3%; in test [5], -2.15%; in test [6], 3.2%.
For `CC1(C)[C@@H]2CC[C@@]1(C)CN(CCC[N+](C)(C)C)C2`, the growth inhibition was 15.4% in test [1]; -11.8% in test [2]; -30.6% in test [3]; -5.55% in test [4]; -19.4% in test [5]; -2.35% in test [6].
For the compound `CC1(C)SC2C(NC(=O)Cc3ccccc3)C(=O)N2C1C(=O)O` (configuration not stated) (tested in a mixture with another compound), the growth inhibition was 2.2% in test [1]; 0.85% in test [2]; 13.5% in test [3]; -2.3% in test [4]; -12.3% in test [5]; -11.7% in test [6].
Take `O=C(Nc1ccccc1)C(Cl)(Cl)Cl`: the growth inhibition in test [1] was -10.1%; in test [2] it was -25.8%; in test [3], 11.1%; in test [4] it was -10.2%; in test [5] it was -9.8%; in test [6], 19.8%.
As for `N#CC(C#N)/C=C/[Se]c1ccccc1`, the growth inhibition in test [1] was 14.2%; in test [2], 1.65%; in test [3] it was 2.1%; in test [4], 26.8%; in test [5] it was 0.35%; in test [6] it was 3.6%.
For `ClCCN(CCCl)c1ccc(/C=N/N2CCN(/N=C/c3ccc(N(CCCl)CCCl)cc3)CC2)cc1`, the growth inhibition is 7.85% in test [1]; -2.9% in test [2]; 21.9% in test [3]; 7.85% in test [4]; -11.1% in test [5]; -1.25% in test [6].
For `CC(COC(=O)NCc1ccc(Cl)cc1Cl)OC(N)=O` (configuration not stated), the growth inhibition in test [1] is 2.6%; in test [2] it was 0.35%; in test [3], 4.25%; in test [4], -12.8%; in test [5], -5%; in test [6], -8.65%.
Take `O=C(O)CN1C(=O)CN=C(c2ccccn2)c2cc(Cl)ccc21`: the growth inhibition was -5.45% in test [1]; -8.6% in test [2]; -23.8% in test [3]; -50.6% in test [4]; -15.3% in test [5]; -17% in test [6].
Turning to `CCOC(CNC(=O)c1ccc(S(=O)(=O)F)cc1)OCC`, the growth inhibition in test [1] is -4.4%; in test [2] it was 27.6%; in test [3], 22.1%; in test [4], -5.9%; in test [5], 42.8%; in test [6], 26.4%.
As to `COc1ccc2[nH]cc(CCN)c2c1`, the growth inhibition in test [1] was 3.95%; in test [2], -12.4%; in test [3], -13.5%; in test [4], -10.4%; in test [5], 3.6%; in test [6], -24.1%.
With `CCC(=O)N(c1ccccc1)C(C)CN1CCC(O)(c2ccccc2)CC1` (configuration not stated), the growth inhibition was 4.2% in test [1]; -12.4% in test [2]; 5.9% in test [3]; -37% in test [4]; -10.4% in test [5]; -8.15% in test [6].
As to `CC(C)OP(=O)(OC(C)C)C(C(F)(F)F)C(F)(F)F`, the growth inhibition in test [1] was -3.65%; in test [2] it was 9.65%; in test [3] it was 19%; in test [4], 45.9%; in test [5], 10.6%; in test [6], -23.1%.
Take `CC[C@@H]1C[C@H]2CC3c4[nH]c5ccccc5c4CCN(C2)C31`: the growth inhibition in test [1] was 45.9%; in test [2], 30.2%; in test [3] it was 61.3%; in test [4], 37%; in test [5] it was 47.2%; in test [6], 65.8%.
Consider `N.N.N.N.O=C([O-])C(=O)O.O=C([O-])C(=O)[O-].[Co+3]`, for which the growth inhibition in test [1] is -2.9%; in test [2], 1.5%; in test [3], -10.6%; in test [4], 13.6%; in test [5], 11.9%; in test [6] it was -11.6%.
As for `N#Cc1ccncc1`, the growth inhibition in test [1] was 22.3%; in test [2] it was -24.1%; in test [3] it was 23.9%; in test [4], -3.75%; in test [5], 7.35%; in test [6], 16%.
In the case of `CN(CCOC(=O)c1ccc(Br)cc1)[N+](=O)[O-]`, the growth inhibition in test [1] is 8.9%; in test [2], 3.2%; in test [3] it was -6.25%; in test [4], 5.8%; in test [5], 38.9%; in test [6], 22.9%.
For `Cc1ccc(NC(=O)C(=O)C2C(=O)NC(=O)NC2=O)cc1C`, the growth inhibition in test [1] was -4.9%; in test [2], -14.3%; in test [3], -34.6%; in test [4], 3.85%; in test [5] it was -19.9%; in test [6], -23.2%.
For `C/C(=C\COc1ccc2ccc(=O)oc2c1)C1=CC(=O)C(C)(C)O1`, the growth inhibition in test [1] is -2.65%; in test [2] it was -17.2%; in test [3], 18.9%; in test [4], 9.85%; in test [5] it was -14.8%; in test [6], 12.2%.
For the compound `C[CH2][Sn]([CH2]C)([O]C(=O)c1ccc(F)cc1)[O]C(=O)c1ccc(F)cc1`, the growth inhibition was 30.5% in test [1]; 17.7% in test [2]; 38.5% in test [3]; 15.1% in test [4]; 15.2% in test [5]; 17.6% in test [6].
Regarding `CC1(C)N=C(N)N=C(N)N1c1ccc(CCc2ccc(S(=O)(=O)F)c(Cl)c2)c(Cl)c1`, the growth inhibition in test [1] is 99.2% (active); in test [2], 99.7% (active); in test [3], 99.8% (active); in test [4], 98.7% (active); in test [5] it was 99.2% (active); in test [6] it was 99.7% (active).
For `S=c1nccc[nH]1`, the growth inhibition in test [1] was 37.5%; in test [2], 24.2%; in test [3], 34.5%; in test [4], 37.5%; in test [5] it was 0.35%; in test [6] it was 17.4%.
Turning to `O=c1[nH]c2ccc([As](=O)(O)O)cc2[nH]1`, the growth inhibition in test [1] was -8.7%; in test [2] it was -1.1%; in test [3], -0.95%; in test [4], -5.2%; in test [5], 13.7%; in test [6] it was 8.55%.
In the case of `NCCN1CC2CCC(CC2)C1`, the growth inhibition in test [1] was -53.1%; in test [2], -48.3%; in test [3], -27.1%; in test [4], -5.75%; in test [5] it was -3.55%; in test [6], -11.7%.
Regarding `[N-]=[N+]=C1CNC(=O)NC1=O`, the growth inhibition in test [1] was 9.9%; in test [2] it was -19.6%; in test [3], -10.6%; in test [4], 0.05%; in test [5], -0.15%; in test [6], 1.05%.
Turning to `O=P1(C(Cl)Cl)OCCCO1`, the growth inhibition in test [1] is -9.35%; in test [2], 10.7%; in test [3] it was -2.65%; in test [4], -10.2%; in test [5], -0.15%; in test [6] it was -0.15%.
For `NNc1c(C(N)=O)c2c(N)ncnc2n1C1OC(CO)C(O)C1O` (configuration not stated), the growth inhibition in test [1] was -0.6%; in test [2], 37.8%; in test [3] it was 4.9%; in test [4] it was 10.5%; in test [5], 4.55%; in test [6] it was 19.9%.
As for `CC(C)(CBr)COP1(=O)NCC(C)(C)CO1` (configuration not stated), the growth inhibition in test [1] was 13.7%; in test [2], -3.7%; in test [3] it was 3.85%; in test [4], 20.4%; in test [5] it was 4.2%; in test [6] it was 10.8%.
On to `NS(=O)(=O)c1ccc([As]=O)cc1` (configuration not stated), for which the growth inhibition in test [1] was -17.4%; in test [2], -8.25%; in test [3], -3.95%; in test [4] it was -6.9%; in test [5], -48.1%; in test [6], -37.8%.
With `ClCCN(CCCl)c1ccc(N=Cc2ccccc2)cc1`, the growth inhibition was 24.9% in test [1]; 17% in test [2]; 7.35% in test [3]; 4.3% in test [4]; 19.4% in test [5]; 44.6% in test [6].
For `Nc1ccccc1C(=O)Oc1ccccn1`, the growth inhibition was 7.45% in test [1]; 8.9% in test [2]; -0.8% in test [3]; 13.6% in test [4]; -8.85% in test [5]; 6.35% in test [6].
For `NC(N)=NOCC[C@@H](N)C(=O)O`, the growth inhibition in test [1] was -0.5%; in test [2], -3.7%; in test [3] it was 8.85%; in test [4], 20.2%; in test [5], 1.4%; in test [6] it was 11.7%.
